C diff growth = C. difficile growth inhibition | Clostridium difficile clinical isolate growth, OD600, 24 h; hits give low values | growth activity, negative = inhibition, % at 16 µg/mL (by protocol) | actives 0.25% (n = 86,000) | AID 1259249;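 active = mean growth activity at or below -80% and every replicate also at or below -80%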;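 note: 0% = DMSO wells and -100% = levofloxacin 16 µg/mL wells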
Pf Dd2 inh = blocks growth of Plasmodium falciparum Dd2 parasites | activity change, % at 10 µM | actives 2.3% (n = 94,000) | P. falciparum Dd2 growth, SYBR Green, 72 h; hits give low values; in the data active = activity change below about -80%
* = called active by the depositor; ? = inconclusive; · = no result given. Shown are actives, neighbours in structure and some others; about 2.4% of the full set was active somewhere.

SMILES | C diff growth | Pf Dd2 inh
C[C@@H]1CN([C@@H](C)CO)C(=O)c2cccc(NC(=O)CCCCCC(=O)Nc3ccccc3N)c2O[C@@H]1CN(C)C(=O)Nc1ccc(F)cc1 | -4 | -86*
COc1ccc(S(=O)(=O)N(C)C[C@H]2OCCCC[C@H](C)Oc3ccc(NC(=O)Nc4ccccc4)cc3C(=O)N([C@H](C)CO)C[C@@H]2C)cc1 | -7 | -38
CC(C)NC(=O)Nc1ccc2c(c1)C(=O)N([C@@H](C)CO)C[C@@H](C)[C@H](CN(C)C(=O)NC(C)C)OCCCC[C@H](C)O2 | 18 | 13
C[C@@H]1CN([C@H](C)CO)C(=O)c2cc(NC(=O)CCC(F)(F)F)ccc2O[C@@H](C)CCCCO[C@H]1CN(C)S(=O)(=O)c1ccc(Cl)cc1 | -4 | -76
C[C@H]1CCCCO[C@@H](CN(C)C(=O)C2CCCCC2)[C@@H](C)CN([C@@H](C)CO)C(=O)c2cc(NC(=O)CCC(F)(F)F)ccc2O1 | -4 | -82*
C[C@@H]1CCCCO[C@H](CN(C)C(=O)Cc2ccccc2)[C@@H](C)CN([C@@H](C)CO)C(=O)c2cc(NS(=O)(=O)c3ccccc3)ccc2O1 | · | -60
O=C(NC[C@@H]1CC[C@H]2[C@H](CN2Cc2ccccc2F)O1)C1CC1 | -2 | 20
C[C@@H]1CCCCO[C@H](CN(C)CC2CCCCC2)[C@@H](C)CN([C@H](C)CO)C(=O)c2cc(NC(=O)Cc3ccccc3)ccc2O1 | 28 | -84*
C[C@@H]1CN([C@H](C)CO)C(=O)c2cc(NC(=O)NC3CCCCC3)ccc2O[C@@H](C)CCCCO[C@@H]1CN(C)S(=O)(=O)c1cccs1 | -5 | -84*
COCC(=O)Nc1ccc2c(c1)OC[C@H](C)N(C(=O)C1CCCC1)C[C@@H](C)[C@H](OC)CN(C)C2=O | 4 | 16
CCCN(C)C[C@H]1OCCCC[C@H](C)Oc2ccc(NS(=O)(=O)c3cccs3)cc2C(=O)N([C@@H](C)CO)C[C@H]1C | 1 | -63
CCCNC(=O)Nc1ccc2c(c1)C(=O)N(C)C[C@H](OC)[C@@H](C)CN(C(=O)C1CCOCC1)[C@H](C)CO2 | · | -79
C[C@H]1CN([C@@H](C)CO)C(=O)c2cc(/C=C/c3ccccc3)cnc2O[C@@H]1CN(C)C(=O)CN1CCOCC1 | -2 | -21
CC(C)NC(=O)Nc1ccc2c(c1)CC(=O)N([C@@H](C)CO)C[C@@H](C)[C@H](CN(C)C)O2 | 5 | 4
C[C@H]1CN([C@@H](C)CO)C(=O)c2cccc(NS(=O)(=O)c3ccc(F)cc3)c2O[C@H]1CN(C)Cc1ccc(Cl)c(Cl)c1 | 7 | -82*
COc1ccc2c3c([nH]c2c1)[C@@H](CO)N(C(=O)C1CCCCC1)CC31CCN(Cc2nccs2)CC1 | -4 | -87*
C[C@@H]1CN([C@H](C)CO)C(=O)c2cc(NC(=O)CCCCCC(=O)Nc3ccccc3N)ccc2O[C@@H]1CN(C)Cc1ccc(Oc2ccccc2)cc1 | 20 | -60
C[C@H](CO)N1C[C@H](C)[C@H](CN(C)S(=O)(=O)c2ccccc2)Oc2cc(C#Cc3ccncc3)ccc2S1(=O)=O | 3 | -80
Cc1ccccc1S(=O)(=O)N(C)C[C@H]1OCc2ccccc2-c2c(n(C)c3ccccc23)C(=O)N([C@H](C)CO)C[C@H]1C | · | -84*
C[C@@H]1CCCCO[C@H](CN(C)C(=O)Nc2ccc(F)cc2)[C@H](C)CN([C@H](C)CO)C(=O)c2cc(NS(=O)(=O)c3cccs3)ccc2O1 | 4 | -86*
CO[C@H]1CN(C)C(=O)c2ccc(NC(=O)C3CCCCC3)cc2OC[C@@H](C)N(C)C[C@@H]1C | -2 | 11
COc1ccc(NC(=O)Nc2ccc3c(c2)C(=O)N([C@@H](C)CO)C[C@@H](C)[C@@H](CN(C)Cc2ccc(Cl)c(Cl)c2)OCCCC[C@@H](C)O3)cc1 | -1 | -80*
Cc1ccc(S(=O)(=O)Nc2ccc3c(c2)C(=O)N([C@H](C)CO)C[C@@H](C)[C@H](CN(C)S(=O)(=O)c2ccc(Cl)cc2)OCCCC[C@@H](C)O3)cc1 | -1 | -81*
COc1ccc(S(=O)(=O)N(C)C[C@H]2Oc3c(NC(=O)Nc4ccc5c(c4)OCO5)cccc3C(=O)N([C@@H](C)CO)C[C@H]2C)cc1 | -4 | -86*
O=C(C[C@@H]1CC[C@@H](NS(=O)(=O)c2cccc(F)c2)[C@@H](CO)O1)NCc1ccc2c(c1)OCO2 | · | -1
SMILES | C diff growth | Pf Dd2 inh
CC(C)NC[C@@H]1[C@@H](c2ccc(C3=CCCCC3)cc2)[C@@H](CO)N1C(=O)CC1CC1 | 5 | -83*
COc1cccc(S(=O)(=O)N(C)C[C@H]2OCc3ccccc3-c3c(n(C)c4ccccc34)C(=O)N([C@H](C)CO)C[C@H]2C)c1 | -1 | -43
COc1ccc(S(=O)(=O)N2CC3(CN(Cc4ccccc4OC)[C@@H](CO)c4[nH]c5cc(OC)ccc5c43)C2)cc1 | 13 | -60
C[C@@H]1CN([C@@H](C)CO)S(=O)(=O)c2ccc(C#Cc3ccccc3)cc2O[C@H]1CN(C)C(=O)C1CC1 | -15 | -89*
CCC(=O)NC[C@@H]1[C@@H](c2ccc(C3=CCCCC3)cc2)[C@@H](CO)N1CC1CC1 | 12 | -65
C[C@H]1CN([C@@H](C)CO)C(=O)c2cc(NC(=O)Nc3ccc(C(F)(F)F)cc3)ccc2O[C@H]1CN(C)CC1CCCCC1 | 2 | -48
CCN(C[C@H]1N[C@H](CO)[C@H]1c1ccc(-c2ccc(F)cc2)cc1)C(=O)COC | 5 | -56
C[C@H]1CCCCO[C@@H](CN(C)C(=O)C2CCCCC2)[C@@H](C)CN([C@@H](C)CO)C(=O)c2cc(NC(=O)Nc3ccc(C(F)(F)F)cc3)ccc2O1 | 1 | -89*
COc1ccc(S(=O)(=O)Nc2ccc3c(c2)C(=O)N([C@H](C)CO)C[C@@H](C)[C@H](CN(C)Cc2ccc(C(=O)Nc4ccccc4N)cc2)O3)cc1 | -2 | -4
Cc1noc(C)c1NC(=O)N(C)C[C@H]1Oc2c(NS(=O)(=O)c3ccc(Cl)cc3)cccc2C(=O)N([C@H](C)CO)C[C@H]1C | -1 | 22
CCCN1CCC2(CC1)CN(Cc1ccccc1OC)[C@H](CO)c1c2c2ccc(OC)cc2n1C | 9 | -92*
C[C@H]1CCCCO[C@H](CN(C)C(=O)Nc2ccc(C(F)(F)F)cc2)[C@@H](C)CN([C@@H](C)CO)C(=O)c2cc(NC(=O)Cc3ccccc3)ccc2O1 | 1 | -89*
C[C@H]1CN([C@@H](C)CO)C(=O)c2c(c3ccccc3n2C)-c2ccccc2CO[C@@H]1CN(C)C(=O)c1cc(Cl)cc(Cl)c1 | 0 | ?
COc1ccc(S(=O)(=O)N(C)C[C@@H]2Oc3c(NC(=O)Nc4ccccc4)cccc3C(=O)N([C@@H](C)CO)C[C@@H]2C)cc1 | · | -5
COc1ccccc1CN1CC[C@@H]2[C@@H](CO)Nc3ccc(-c4cccc(F)c4)cc3[C@@H]21 | -6 | -68
C[C@@H]1CN([C@H](C)CO)S(=O)(=O)c2ccc(C#Cc3ccccc3)cc2O[C@H]1CN(C)C(=O)Cc1ccccn1 | -14 | ?
C[C@@H]1CN([C@H](C)CO)C(=O)c2c(c3ccccc3n2C)-c2ccccc2CO[C@H]1CN(C)C(=O)Cc1ccccc1 | -8 | -22
